From PubChem BioAssay
The list is not random: actives were taken first. Their share in the collection is about 6.3%.
MPTP block – inhibitors of mitochondrial permeability transition pore | isolated mouse mitochondria, Ca2+ swelling absorbance, 30 min | inhibition, % at 10 µM | hit rate 1.4% among 360,000;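 active = inhibition of 50% or more, scaled per plate between neutral and stimulator controls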;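 also: 0% = DMSO wells given calcium and 100% = 1 mM EGTA wells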
tim10-1 inh – inhibits growth of tim10-1 mutant yeast; S. cerevisiae tim10-1 ts strain growth, BacTiter-Glo, 24 h; inhibition, % at 20 µM; hit rate 2.2% among 330,000; AID 463190;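 active = inhibition of at least 40%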;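 also: mutant grown at 25 °C; 0% = DMSO wells with yeast and 100% = wells holding no yeast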
TIM10 inh – growth inhibitors of TIM10 yeast strain | hit rate 1.4% among 330,000 | inhibition, % at 10 µM | S. cerevisiae TIM10 strain growth, BacTiter-Glo luminescence, 24 h | AID 463195;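 active = inhibition of 40% or more at the single tested concentration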;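 also: wild-type TIM10 isogenic control strain grown at permissive 25 °C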
tim23-1 inh – tim23-1 yeast growth inhibition; hit rate 1.3% among 330,000; S. cerevisiae tim23-1 growth, BacTiter-Glo luminescence, 24 h; AID 463212; inhibition, % at 20 µM;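 active = growth inhibition of the mutant yeast at or above 50%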;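 also: temperature-sensitive mutant grown at 25 °C; plate controls were DMSO-treated mutant yeast for no effect and medium wells lacking yeast for full effect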
Mdm2 MdmX PPI – inhibitors of human Mdm2/MdmX interaction. O15151+Q00987. SaOS-2 split-luciferase Mdm2/MdmX complementation, luminescence. inhibition, % at 8 µM. hit rate 3% among 330,000;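 active = inhibition of at least 50% at 8 µM in the primary screen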
Target sequence (O15151 whole entry, looked up): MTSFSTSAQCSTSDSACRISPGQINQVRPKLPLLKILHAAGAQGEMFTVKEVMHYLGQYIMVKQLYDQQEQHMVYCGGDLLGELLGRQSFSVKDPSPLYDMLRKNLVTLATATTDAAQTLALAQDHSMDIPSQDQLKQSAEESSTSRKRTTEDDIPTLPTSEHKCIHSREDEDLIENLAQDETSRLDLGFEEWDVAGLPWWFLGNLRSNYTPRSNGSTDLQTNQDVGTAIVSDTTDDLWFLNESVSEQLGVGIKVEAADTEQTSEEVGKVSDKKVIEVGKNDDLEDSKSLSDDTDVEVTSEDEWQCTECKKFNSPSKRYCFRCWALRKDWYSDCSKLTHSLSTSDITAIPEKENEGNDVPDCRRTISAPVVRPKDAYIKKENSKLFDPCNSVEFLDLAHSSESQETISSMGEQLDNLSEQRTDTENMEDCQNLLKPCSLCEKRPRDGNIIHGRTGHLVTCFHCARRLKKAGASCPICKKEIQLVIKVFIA
Target sequence (Q00987 whole entry, looked up): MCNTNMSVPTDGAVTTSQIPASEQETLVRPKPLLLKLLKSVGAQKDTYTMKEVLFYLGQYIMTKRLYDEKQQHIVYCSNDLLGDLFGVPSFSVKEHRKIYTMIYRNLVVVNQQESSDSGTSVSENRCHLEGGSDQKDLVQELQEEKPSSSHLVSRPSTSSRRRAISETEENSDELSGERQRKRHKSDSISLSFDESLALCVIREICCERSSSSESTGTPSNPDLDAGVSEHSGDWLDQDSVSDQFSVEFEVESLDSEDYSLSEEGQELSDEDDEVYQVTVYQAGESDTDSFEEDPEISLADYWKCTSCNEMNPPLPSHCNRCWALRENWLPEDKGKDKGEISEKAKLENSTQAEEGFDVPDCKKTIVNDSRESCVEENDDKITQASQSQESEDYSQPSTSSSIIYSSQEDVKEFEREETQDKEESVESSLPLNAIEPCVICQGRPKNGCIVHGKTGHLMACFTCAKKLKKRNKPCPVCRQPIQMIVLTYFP
tim23-1 confirm – tim23-1 yeast growth inhibition, confirmed. shares compounds with tim23-1 inh. S. cerevisiae tim23-1 growth, BacTiter-Glo luminescence, 24 h. inhibition, % at 20 µM. hit rate 83% among 4,400;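 active = inhibition above about 39% in either of two replicate wells at 20 µM, limit read from the data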;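 also: temperature-sensitive tim23-1 mutant grown at 25 °C; 0% = DMSO wells with yeast and 100% = medium wells without yeast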
Mdm2 MdmX conf – confirmation of human Mdm2/MdmX interaction inhibitors; shares compounds with Mdm2 MdmX PPI; Mdm2-MdmX binding, luminescent assay; inhibition, % at 8 µM; hit rate 55% among 10,000; AID 489028; in the data active = inhibition above about 40%
FLuc counter – inhibits full-length luciferase, flagging false Mdm2/MdmX hits; inhibition, % at 8 µM; AID 504607; shares compounds with Mdm2 MdmX PPI; hit rate 77% among 6,200; SaOS-2 full-length luciferase counterscreen, luminescence;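 active = mean inhibition at 8 µM reaching about 37%, which flags the compound as non-specific, limit read from the data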;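 also: p53-null SaOS-2 cells with luciferase driven by a doxycycline-inducible promoter; compound on cells about two nights before reading with doxycycline added after day one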
Active calls of the source: *; . = no result shown.

SMILES | MPTP block | tim10-1 inh | TIM10 inh | tim23-1 inh | Mdm2 MdmX PPI | tim23-1 confirm | Mdm2 MdmX conf | FLuc counter
COc1ccccc1NC(=O)c1nc(S(=O)(=O)Cc2ccccc2)ncc1Cl | -2 | 28 | 36 | 53* | 97* | 48* | 70* | 51*
Cc1ccc2nc(N/N=C\c3ccc([N+](=O)[O-])o3)nc(-c3ccccc3)c2c1 | 6 | 23 | 1 | 67* | 67* | 14 | 30 | .
Cc1ccc(Nc2nc(-c3sc(N)nc3C)cs2)cc1 | 0 | 33 | 33 | 65* | -47 | 63* | . | .
Cc1cc(NCCCn2ccnc2)n2nc(-c3ccc(Cl)cc3)cc2n1 | 0 | 23 | 13 | 24 | 4 | . | . | .
COC(=O)[C@]12CCCCC=C1N(CCC1=CCCCC1)C(=O)[C@H](CC(=O)NCCCCc1ccccc1)C2 | -2 | . | . | . | . | . | . | .
O=C(Cc1ccccc1)N/N=C/C=C/c1ccccc1[N+](=O)[O-] | 0 | 10 | 10 | 8 | 9 | . | . | .
C=C(C(=O)Oc1ccccc1C(C)(C)C)c1ccccc1 | . | 39 | 37 | 59* | 96* | 56* | 49* | 34
CCc1ccc(NC(=O)c2nc(S(=O)(=O)Cc3ccccc3)ncc2Cl)cc1 | -5 | -105 | -1 | 66* | 99* | 22 | 84* | 51*
Cc1cc(O)c(C(C)C)cc1NC(=S)Nc1cc(C(C)C)c(O)cc1C | 1 | . | . | . | . | . | . | .
N#CCC1(O)C(=O)N(Cc2ccccc2)c2ccccc21 (centres undefined) | -1 | . | . | . | . | . | . | .
CC(C)C[C@@H](CN1CCC[C@@H]1CN1C(=S)NC[C@@H]1Cc1ccc(O)cc1)N1C[C@H](Cc2ccc(O)cc2)N(CCc2ccccc2)C1=S | 3 | . | . | . | . | . | . | .
CCC(CC)C(=O)N(C)c1c(C)nc2c(OCc3ccc(F)c(F)c3)cccn12 | 1 | . | . | . | . | . | . | .
O=C1CC(c2cccc(Br)c2)c2cc3c(cc2N1)CCC3 (centres undefined) | 0 | 38 | 8 | 58* | 67* | 52* | 42* | 68*
O=S(=O)(c1ccc(F)c(F)c1)N1CCCCCCC1 | -2 | . | . | . | . | . | . | .
Cc1cccc(/C=N/NC(=O)c2c(-c3ccccc3)noc2C)c1O | 1 | 24 | 33 | 53* | 67* | 51* | 69* | 36
CCOc1ccccc1NC(=O)C(=O)N/N=C/c1cc(Br)ccc1O | -1 | 25 | 18 | 59* | 76* | 51* | 83* | 39*
CCCCn1nnnc1C(c1ccccc1)N1CCN(c2c(Cl)cncc2Cl)CC1 (centres undefined) | 0 | . | . | . | . | . | . | .
CCOc1cc(OCC)cc(C(=O)N2CCC[C@@H]2C(=O)N2CCC[C@@H]2C(=O)NCc2ccccc2Cl)c1 | 0 | . | . | . | . | . | . | .
CCCc1nc2ccc(C)cn2c1Cc1cccc(Cl)c1 | -1 | . | . | . | . | . | . | .
CCC(=O)NC(c1ccc(C)cc1)c1ccc2cccnc2c1O (centres undefined) | -1 | 1 | 2 | 62* | 79* | 58* | 86* | 24
COc1cc2cncc(Cc3ccc(Cl)cc3)c2cc1OC | 0 | 15 | -3 | 57* | 69* | 49* | 65* | 26
CSCCC(C(=O)Nc1c(C)cccc1C)n1c(-c2ccc(C(F)(F)F)cc2)nc2ccccc21 (centres undefined) | 0 | . | . | . | . | . | . | .
O=C(CCCN1C(=O)/C(=C/c2cccc(Br)c2)SC1=S)N1CCOCC1 | -2 | 37 | 35 | 53* | 61* | 36 | 21 | .
CCOc1ccc(N(CC(=O)Nc2ccccc2C)S(=O)(=O)c2c(C)noc2C)cc1 | 0 | 23 | 27 | 31 | 56* | . | 57* | 57*
Cc1nc([N+](=O)[O-])c(Br)n1CC(=O)c1ccccc1 | -2 | 30 | 22 | 26 | -3 | . | . | .
SMILES | MPTP block | tim10-1 inh | TIM10 inh | tim23-1 inh | Mdm2 MdmX PPI | tim23-1 confirm | Mdm2 MdmX conf | FLuc counter
Cc1ccccc1[C@@]1(C)ON(c2ccccc2C(F)(F)F)C1=O | 0 | 9 | 33 | 56* | 81* | 46* | 34 | .
COc1cccc(-c2ccc3ncnc(NCc4cccs4)c3c2)c1 | 1 | 29 | 29 | 52* | 64* | 43* | 51* | 39*
COC(=O)c1ccc(NC(=O)c2nc(S(=O)(=O)Cc3cccc(C)c3)ncc2Cl)cc1 | -4 | 32 | 1 | 69* | 76* | 51* | 91* | 52*
CC(/C=N/NC(=O)c1cc(-c2ccccc2)nc2ccccc12)=C\c1ccco1 | 0 | 35 | 19 | 29 | 42 | . | . | .
O=C(CCCl)Nc1nc2c(s1)CCc1ccccc1-2 | 1 | 37 | 36 | 70* | 68* | 74* | 62* | 25
CC(C)=CCC/C(C)=C/CNC(=O)C[C@H]1C[C@H](C(=O)N2CCOCC2)[C@@]2(CCC3CCCC3)c3[nH]c4cc(-c5ccco5)ccc4c3CCN2C1=O | -2 | 19 | -4 | 35 | 30 | . | . | .
O=C(Nc1c(Cl)cccc1Cl)Oc1cccc2cccnc12 | -3 | . | . | . | . | . | . | .
O=C(CCCN1C(=O)/C(=C/c2ccccc2Cl)SC1=S)N1CCCC1 | -3 | 32 | 30 | 51* | 76* | 56* | 31 | .
O=C(Nc1ccc(-c2nc3ncccc3o2)cc1)c1ccc([N+](=O)[O-])o1 | 1 | 27 | 36 | 65* | 55* | 83* | 49* | 54*
Cc1cn(CC(=O)N(C)Cc2ccco2)c(=O)[nH]c1=O | -2 | . | . | . | . | . | . | .
COc1cc(/C=C2\SC(N)=NC2=O)cc(Cl)c1O | 0 | -34 | -12 | -6 | 9 | . | . | .
COc1cccc(-c2sc3ccccc3c2-c2ccc(OCCN3CCCCC3)cc2)c1 | 1 | -31 | 7 | 70* | 95* | -12 | 28 | .
CCOc1ccc(NS(=O)(=O)c2ccc(-c3cnc(C4CC4)o3)cc2)cc1 | 2 | 29 | -10 | 51* | 57* | 44* | 57* | 52*
CN(C)c1cccc(C(=O)n2cc(C(=O)c3cc(F)ccc3O)cn2)c1 | 7 | 35 | 18 | 57* | 24 | 68* | . | .
COc1cc(C2CC(c3cccs3)=NN2C(=O)CCl)ccc1OC(F)F (centres undefined) | 0 | -21 | 19 | 56* | 99* | 44* | 100* | 51*
CC[C@@]1(c2ccccc2OC)ON(c2ccccc2C(F)(F)F)C1=O | 0 | 5 | 34 | 57* | 89* | 51* | 80* | 51*
CNc1ncnc2c1ncn2[C@H]1CN(Cc2ccco2)C[C@@H](CO)O1 | 2 | . | . | . | . | . | . | .
